# The whole screen tested about 63,000 compounds, of which about 1,100 (1.7%) were called active. Cut-off read from the data, not from the text of the source: active = cytotoxicity above about 50%; inactive = the rest. What follows is part of a selection rich in actives, with near analogues and random picks from the rest. Potency and affinity values are given separately.
# Assay: cytotoxicity in HPDE-C7 cells, cell-based, fluorescence, HTS (AID 430);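 note: cells exposed to compound for 48 hours before viability readout; 0% = vehicle and 100% = reference cytotoxic drug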
# Conditions: HPDE-C7 pancreatic duct cells viability, at 10 µM, active compounds read high
row,SMILES,cytotoxicity
1,COc1cccc(N2CCN(Cc3coc4c(Cl)cc(Cl)cc4c3=O)CC2)c1,61.8% (active)
2,O=c1cc(-c2ccccc2)[nH]c2ccccc12,60.9% (active)
3,O=C(O)C1CCCCC1C(=O)Nc1ccc2c(c1)CCC2 (stereo not given),-13.4% (inactive)
4,CCCSc1nc2c(c(=O)[nH]c(=O)n2C)n1C,2.1% (inactive)
5,c1ccc(C(CN2CCOCC2)c2ccccc2)cc1,-12% (inactive)
6,O=C(Cc1c(O)c2ccccc2[nH]c1=O)NCc1cccc(F)c1,2.7% (inactive)
7,O=S(=O)(NCc1ccco1)c1cccc2cccnc12,15.9% (inactive)
8,O=C(O)c1ccc(OCc2occc2C(=O)O)cc1,-2.7% (inactive)
9,COc1cccc(-c2nc(NC(C)(C)C)c3ccccc3n2)c1O,10.9% (inactive)
10,C=CCn1c(-c2cc(OC)c(OC)c(OC)c2)n[nH]c1=S,-1.6% (inactive)
11,O=S(=O)(Nc1ccc2c(c1)OCO2)c1cccs1,15.6% (inactive)
12,CSc1nc(C2CC2)cc(-c2cccs2)c1C#N,63.4% (active)
13,O=C(c1cc(-c2ccc3c(c2)OCO3)on1)N1CCN(c2ccccc2)CC1,20.6% (inactive)
14,CCOC(=O)CCC(=O)Nc1ccc(S(=O)(=O)N2CCCC2)cc1,-1.2% (inactive)
15,CN1CCN(Cc2cc(COCc3ccccc3)c3cccnc3c2O)CC1,-9.2% (inactive)
16,Cn1c(=O)c2c(nc(SCC(=O)N3CCCc4ccccc43)n2C)n(C)c1=O,-17.3% (inactive)
17,CCOC(=O)c1[nH]c(C)c(C(=O)OCC)c1C,-6% (inactive)
18,Cc1cnc(-c2nnc(N(C)C(=O)C3CCCO3)s2)cn1 (stereo not given),-5.4% (inactive)
19,CCC1CCCCN1C(=O)Cn1c(=O)n(CCC(=O)NCc2ccco2)c(=O)c2sccc21 (stereo not given),-4.6% (inactive)
20,COc1ccc(C2=NOC(C(=O)NCc3ccccc3)C2)cc1 (stereo not given),54.5% (active)
21,O=C(NCCCO)c1nc2ccccc2s1,5.3% (inactive)
22,CCOC(=O)N1CCN(C(=O)c2cc(-c3ccc(OCC)cc3)nc3ccccc23)CC1,57.6% (active)
23,C=CCN1C(=O)c2ccccc2Sc2ccc(C(=O)N3CCN(C)CC3)cc21,-17.1% (inactive)
24,Fc1ccccc1CSc1nnnn1-c1ccc2c(c1)OCO2,-2% (inactive)

row,SMILES,cytotoxicity
1,O=C(c1cc(-c2ccccc2)nc2ccccc12)N1CCN(c2ccccn2)CC1,17.1% (inactive)
2,CCCN(CCC)S(=O)(=O)c1ccc(C(=O)Nc2nnc(CSC)o2)cc1,12.6% (inactive)
3,Cc1ccc(NC(=O)CSc2nnc(CNC(=O)c3c(F)cccc3Cl)o2)cc1,-9.7% (inactive)
4,COc1ccc(OC)c(C(O)c2coc3ccc(O)c(CN4CCOCC4)c23)c1 (stereo not given),1.7% (inactive)
5,COc1ccc(CNC(=O)C2CCN(S(=O)(=O)c3cccc4cccnc34)CC2)cc1,2% (inactive)
6,COc1ccccc1C(=O)N1CCN(c2cccc(Cl)c2)CC1,-13% (inactive)
7,COCCN(C(=O)Cc1cccs1)c1nnc(-c2cccnc2)s1,-0.4% (inactive)
8,O=C(O)CCCC(=O)Nc1nc(-c2ccccc2)cs1,6.9% (inactive)
9,Cc1cc(=O)[nH]c(SCC(=O)NCc2ccco2)n1,-38.4% (inactive)
10,CCN(CC)C(=O)N1CCC(NC(=O)Cc2ccccc2)CC1,-6.6% (inactive)
11,COc1ccccc1-c1nc(-c2ccncc2)no1,2.1% (inactive)
12,Cc1c(C(=O)O)[nH]c2c1C(=O)CC(c1ccccc1)C2 (stereo not given),-12.1% (inactive)
13,Cn1cc(C(=O)NC2CCCCC2)c(=O)c2cc(S(=O)(=O)N3CCCC3)ccc21,6.5% (inactive)
14,Cc1nc(C)c(C(=O)C2=C(O)C(=O)N(CCN3CCOCC3)C2c2cccnc2)s1 (stereo not given),-12.6% (inactive)
15,O=C(OCC#CCSc1nc2ccccc2s1)c1ccco1,-5.2% (inactive)
16,CSc1cccc(NC(=O)CSc2nc3ccccc3o2)c1,-17.5% (inactive)
17,CCOC(=O)N1CCN(C(=O)C2CCCN(S(C)(=O)=O)C2)CC1 (stereo not given),2.7% (inactive)
18,Cc1nc(NC(=O)c2ccco2)sc1C(=O)Nc1ccc(Br)cc1,65.7% (active)
19,N#Cc1nc(-c2ccc(F)cc2)oc1N1CCCC1,-7.6% (inactive)
20,CCOC(=O)CNC(=O)C(Cc1ccccc1)NS(=O)(=O)c1cccs1 (stereo not given),2.5% (inactive)
21,CC[C@]1(O)CC2CN(CCc3c([nH]c4ccccc34)[C@@](C(=O)OC)(c3cc4c(cc3OC)N(C=O)[C@H]3[C@@](O)(C(=O)OC)[C@H](OC(C)=O)[C@]5(CC)C=CCN6CC[C@]43[C@@H]65)C2)C1 (stereo not given in full),66.3% (active)
22,CCCC(C)NC(=O)c1ccc(F)cc1 (stereo not given),-1.2% (inactive)
23,CCSc1nnc(NC(=O)c2cnccn2)s1,-7% (inactive)
24,Cc1ccc(S(=O)(=O)n2nc(OC(=O)c3c(-c4ccccc4Cl)noc3C)cc2N)cc1,79.3% (active)

row,SMILES,cytotoxicity
1,CCCCC(c1nnnn1CS(=O)(=O)c1ccc(C)cc1)N1CCN(c2ccccc2)CC1 (stereo not given),-30% (inactive)
2,CCOc1ccccc1N1CC(O)=C(c2nc3ccccc3s2)C1=N,65.2% (active)
3,CC(C)(C)c1[nH]nc2c1C(c1cccnc1)C(C#N)=C(N)O2 (stereo not given),-9.6% (inactive)
4,CCC(C)(C)n1nnnc1C(c1cc2cc(OC)ccc2[nH]c1=O)N1CCc2ccccc21 (stereo not given),2.6% (inactive)
5,OC(CCN1CCCCC1)(c1ccccc1)C1CCCCC1 (stereo not given),-15.8% (inactive)
6,COc1cccc(C(=O)Nc2cccc(-c3nnc(-c4ccccc4)o3)c2)c1,3.9% (inactive)
7,COc1ccc(/C(O)=C2\C(=O)C(=O)N(c3cc(C)on3)C2c2ccccc2OC)cc1 (stereo not given),-1.9% (inactive)
8,c1ccc(N2CCOCC2)c(Nc2nc3ccccc3n3cnnc23)c1,-9.9% (inactive)
9,COc1ccc(C2(CCN)CC(C)N(C)CC2C)cc1 (stereo not given),-5.8% (inactive)
10,Cn1c(=O)c2c(ncn2CC(=O)N2CCN(c3ccc(F)cc3)CC2)n(C)c1=O,4.3% (inactive)
11,COCCCN(C(=O)Nc1ccccc1)C(C)c1ccncc1 (stereo not given),4.9% (inactive)
12,CCOC(=O)c1sc(NC(=O)c2ccco2)nc1-c1ccccc1,-8.2% (inactive)
13,O=C(Nc1ccc2nc(-c3ccc(Br)o3)[nH]c2c1)c1ccco1,44.7% (inactive)
14,COc1ccc(C(=O)n2cnc(N)n2)cc1,2.7% (inactive)
15,C=Cn1ccnc1P(=S)(c1ccc2c(c1)c1ccccc1n2CC)c1nccn1C=C,73.4% (active)
16,COc1cccc(N2CCN(C(=O)c3[nH]c(C)c(C(C)=O)c3C)CC2)c1,53.6% (active)
17,CCCCn1c(CCC(=O)O)ccc1-c1cccs1,-30.1% (inactive)
18,Cc1cc(C(=O)Nc2ccc(S(=O)(=O)N3CCCC3)cc2)cs1,-11.4% (inactive)
19,COc1ccc2noc3c2c1C(=O)c1ccccc1-3,45.8% (inactive)
20,CC(=O)OCC1OC(n2ccc(=O)[nH]c2=O)C(O)C1O (stereo not given),-11.3% (inactive)
21,CC1=C(C#N)c2nc(N)c(C#N)c(C)c2/C1=C\c1ccccc1,107% (active)
22,CCOc1ccc(S(=O)(=O)Nc2cc(OC)ccc2OC)cc1,73.1% (active)
23,O=S(=O)(c1cc(C(F)(F)F)ccc1Cl)N1CCCCCC1,-4% (inactive)
24,COC(=O)c1[nH]c2c(c1C)C(=O)CC(c1cccs1)C2 (stereo not given),70.9% (active)

row,SMILES,cytotoxicity
1,Cc1ncoc1C(=O)Nc1ccc(Oc2ccccc2)cc1,-20.9% (inactive)
2,CC(=O)Nc1ccc(C(=O)CS(=O)(=O)c2ccc(C)cc2)cc1,-17.2% (inactive)
3,CN(CCc1ccccn1)Cc1ccc(Cl)cc1Cl,3.3% (inactive)
4,CCCN(CC1CC1)C(=O)Nc1ccccc1C,-9.7% (inactive)
5,O=C(CSc1nnc(Cc2cc(=O)[nH]c(=O)[nH]2)n1-c1ccccc1)N1CCCC1,-9.2% (inactive)
6,CCOc1ccc(-c2[nH]ncc2Oc2ccccc2OC)c(O)c1,65.8% (active)
7,FC(F)(F)c1cc(-c2ccco2)nc(-n2nnc3ccccc32)n1,5.9% (inactive)
8,Cc1ccc(C(=O)Nc2cccc(C(=O)NCc3ccco3)c2)cc1,62.7% (active)
9,Oc1ccc(N=Cc2ccc(O)c(O)c2)cc1,18% (inactive)
10,CCCn1nc(NC(=O)c2cccs2)c2cc3cc(OC)ccc3nc21,-7.4% (inactive)
11,Cc1ccc(-c2csc3nnc(SCC(=O)Nc4nsc(-c5ccccc5)n4)n23)cc1,-4.6% (inactive)
12,CCCn1c(NCc2ccco2)nc2ccccc21,2% (inactive)
13,CCOc1ccc2ccccc2c1C(=O)N1CCOCC1,2.5% (inactive)
14,CN(C)C=C1C(=O)c2ccccc2C1=O,29.6% (inactive)
15,CCOc1ccc(-n2cc(C(=O)N3CCN(C)CC3)c3cc(OC)c(OC)cc3c2=O)cc1,-7.2% (inactive)
16,CCOC(=O)COC(=O)c1ccc(O)cc1,-3.6% (inactive)
17,CCn1c2c(c3cc(Cl)ccc31)CCCC2=O,-0.8% (inactive)
18,CCCn1cnc2cc(NCc3cccc(OC)c3O)ccc21,5.7% (inactive)
19,COc1ccc(-c2cc3ccccc3n2CC(O)CNC(CO)(CO)CO)cc1 (stereo not given),6.1% (inactive)
20,CCOC(=O)COc1cccc2c(=O)n(CC(=O)NCc3ccc4c(c3)OCO4)ccc12,60.6% (active)
21,Cc1nc2sc(C(c3ccccc3)N3CCN(CCO)CC3)c(O)n2n1 (stereo not given),-1.3% (inactive)
22,Cc1cc(N2C(=O)C(=O)/C(=C(/O)c3ccc(F)cc3)C2c2ccc(Cl)cc2)no1 (stereo not given),34.6% (inactive)
23,Cc1ccc(S(=O)(=O)N(C)c2nonc2C)cc1,9.7% (inactive)

# — PubChem BioAssay AID430 (Sanford-Burnham Center for Chemical Genomics, 2006)
